The sequences below were run on VDR:RXRa (NR concentration 270 nM, RXRa partner concentration 90 nM) (assay: PBM binding z-score (relative to random genomic background probes); higher = stronger binding; sequences stand for … in GC…GCGATTGACAGCGTAGAATGAAGG).
Protocol: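 Protein-binding microarray (Agilent 4x180K custom design, double-stranded 60-nt probes: 5' GC cap, 34-nt variable region, 24-nt constant primer region; full probe sequence given). Purified or IVT nuclear receptor:RXRα heterodimers (3:1 NR:RXRα, mostly 270:90 nM) or homodimers were incubated for 1 h in PBS with 2% milk and no ligand, then detected with Alexa488 antibodies. Fluorescence from o1-orientation probes (~5 replicates averaged) was converted to z-scores against 500 random hg19 background probes. Variable regions are seed direct-repeat (DR0–DR5) sites, all their single-nucleotide variants and half-site ablations.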
CCTACTGGGCCATCAGTTCATTGATATCAACGTT was tested, and the PBM binding z-score was 1.13.
CCTACTGGGCCATCAGGTCATTTATATCAACGTT showed a PBM binding z-score of 1.65.
In the case of AGTCAAAGTTTACTAGGTAACGTAAGATTCAGCT, the PBM binding z-score is reported as 0.363.
In the case of GCAGACAGGTGAAACGCAGGTAACTAAGGGTGGC, the PBM binding z-score is reported as -0.407.
For CGTCCAAGGTCAAAGGTCTGTGAAGAGATGACGG, the PBM binding z-score was 4.54.
ATTGAAAGGTCGAAGGTGAGTATACCCACCCGAA gave a PBM binding z-score of 3.13.
For CGAACGAGGGCATGAGTTGATATCAAATGCCGAT, the PBM binding z-score was 1.44.
CCTATTAGTTGACCATAAGTGCAACCGAAGCTCG was tested, and the PBM binding z-score was 1.31.
Work on TGATATAGGTAAAAGGTGAAAGTCGGTGTGGTAA yielded a PBM binding z-score of 1.33.
With CCCACTGGGGCAGAAAGGTTACCATACCATCCGG the PBM binding z-score was 0.905.
For CCTACTGGGCCCAGGTCATTGATCAGTCAAAGCA, the PBM binding z-score was 1.7.
AGAACCAGGGCACGCTGAGTTGATAGCAGAGTAG gave a PBM binding z-score of 0.532.
TCATATAGGTAAAAGGTGTAAGTCGGTGTGGTAA gave a PBM binding z-score of 0.727.
Work on TCTTCTAGATCAAAGGTTAAGAAAGCCGAAGCCT yielded a PBM binding z-score of 1.58.
For TAGCCTAGGTCATGCGTGCCAGTATAGTGTCGGC, the PBM binding z-score was 2.31.
ACTAGCAGCCCAAGTTTGGGTCACTCAAACAAAG showed a PBM binding z-score of 0.327.
CGCCAAAGTTCAACTAAGGTAACGTAAAGCACGC was tested, and the PBM binding z-score was 4.9.
GCTTACGGGTCAAAGGTTCTAGCATGAATAGAAT gave a PBM binding z-score of 4.42.
Sequence TAGCCTAGGTCAGATCGGCCCAGTATACGCTATA has a PBM binding z-score of 0.134.
GCGACTGGGGCATCGGCAGGTTACCATAACTTAA was tested, and the PBM binding z-score was -0.199.
For CCTAGCAGGCCAATCTGGCTCACTCAAGGCTTGA, the PBM binding z-score was -0.563.
In the case of CGAACGAGGGCATGAGTTGATAACAAATGCCGAT, the PBM binding z-score is reported as 1.04.
Sequence ATCTCTAGGCAAAGATAGTTCAGTGAATGCAAAT has a PBM binding z-score of -0.11.
Sequence ATATGTAGGTTAAGGGTCATTCACGTTGGTTCGC has a PBM binding z-score of 4.75.
TCTATTAGTTGTTTAGGGCAACCGAAACAGCGGA was tested, and the PBM binding z-score was 0.707.
TCATGTAGGTAAACAGGTGAAAGTCCGTAAGTTA gave a PBM binding z-score of 0.613.
With CCGACTGGGGCAAAGTTTACCATACTCAGTACGA the PBM binding z-score was 0.062.
In the case of CAAACTAGGTCACAGAGGTCAAAGTGCGTGCGTA, the PBM binding z-score is reported as 8.02.
ATACCAAGGTGATCGTGAGGTAGTTGATACTAAC was tested, and the PBM binding z-score was -0.169.
In the case of GCAGACAGGTGAAACGCAGTTAACTCAGGGTGGC, the PBM binding z-score is reported as -0.561.
TCTATAAGTTGATTAGGGCAACCGAAACAGCGGA was tested, and the PBM binding z-score was 0.463.
Work on AGTCAAAGTTCAGGACGAGGTAACGGAAAGCACG yielded a PBM binding z-score of 2.86.
For TCATATAGGTAAAAAGTGAAAGTCGGTGTGGTAA, the PBM binding z-score was 0.783.
For ATAACGAGGGCAATGAGTTGATAGCACGGGTGGC, the PBM binding z-score was 4.89.
In the case of TAGCCTAGGTCACTCAGGGGCCAGTATAGAAAGC, the PBM binding z-score is reported as 2.42.
Work on TAGCCTAGGTCATGCGGGCCAGTGTAGTGTCGGC yielded a PBM binding z-score of 2.74.
Work on ATATGTAGGTTACATCCGGATCATTCAGGCTATG yielded a PBM binding z-score of 0.945.
With ATCGAAAGCTCGACGAGGTGAGTATACACCGTTT the PBM binding z-score was -0.25.
With CCTCGGAGGACAGAAGCTCAGAGCTGTCCGCTTT the PBM binding z-score was -0.941.
In the case of ATCTCTAGGTAGCCAAGTTCAGTGAATGCCGAAC, the PBM binding z-score is reported as 2.24.
